ST2 IL33 inh – blocks human ST2 binding to IL-33 | Q01638 | AlphaLISA ST2-Fc/biotin-IL-33 interaction, 1 h | inhibition, % for hits at 17 µM | 78,000 compounds, 2.3% hits | AID 1259354; in the data active = inhibition above about 30%
Target sequence (Q01638 whole entry, looked up): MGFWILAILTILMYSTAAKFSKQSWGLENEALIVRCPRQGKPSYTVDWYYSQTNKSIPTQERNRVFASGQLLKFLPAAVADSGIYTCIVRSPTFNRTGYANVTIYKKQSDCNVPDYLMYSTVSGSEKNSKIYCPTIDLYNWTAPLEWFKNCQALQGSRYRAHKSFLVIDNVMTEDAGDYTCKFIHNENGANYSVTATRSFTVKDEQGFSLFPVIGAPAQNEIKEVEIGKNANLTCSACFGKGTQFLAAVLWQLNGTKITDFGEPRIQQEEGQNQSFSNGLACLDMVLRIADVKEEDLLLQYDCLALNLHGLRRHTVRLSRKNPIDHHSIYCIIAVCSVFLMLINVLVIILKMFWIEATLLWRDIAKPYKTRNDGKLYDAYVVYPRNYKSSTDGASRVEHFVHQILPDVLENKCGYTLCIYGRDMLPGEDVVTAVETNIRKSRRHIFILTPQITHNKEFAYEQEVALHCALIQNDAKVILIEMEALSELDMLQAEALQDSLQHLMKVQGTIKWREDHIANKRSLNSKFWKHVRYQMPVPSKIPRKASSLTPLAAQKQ
The depositor's hits bear a star; i = inactive; ! = repeats disagree. This excerpt belongs to a sample that is enriched for hits.

SMILES	ST2 IL33 inh
CC(=O)NC(=O)c1cc2ccccc2oc1=Nc1ccc(F)cc1	i
CC(C)CN(Cc1cccc(O)c1)Cc1cnn(C)c1	i
CCn1cc(C(=O)NC2CCCCC2)c(=O)c2cc(S(=O)(=O)N3CCC(C)CC3)ccc21	i
O=c1oc2ccccc2cc1C1=Nn2c(nnc2-c2cccc(F)c2)SC1	i
COc1cc(C)c(CNCc2cccnc2N2CCN(C(C)=O)CC2)cc1C	i
CN(C)S(=O)(=O)NCc1cccnc1N1CCc2ccccc2C1	i
O=[N+]([O-])c1ccccc1S(=O)(=O)NCc1cccnc1	i
O=C(CCCc1ccccc1)Nc1ccccc1-c1ccccc1	i
CCOC(=O)c1cnc2c(C)c(Cl)ccc2c1NCc1ccco1	i
c1ccc(CNc2nc(NC3CCCCC3)nc(N3CCOCC3)n2)cc1	i
Oc1ccc(Cl)cc1-c1nc2ccccc2s1	i
COc1ccccc1-c1nnc(NC(=O)c2ccc(S(=O)(=O)N3CCCCCC3)cc2)o1	i
O=C(CCS(=O)(=O)c1cccc2nonc12)N1CCN(c2ccccc2F)CC1	i
O=C(O)c1ccc(NC2=CC(=NS(=O)(=O)c3ccccc3)c3ccccc3C2=O)cc1	48.0%*
Cc1ccc(NC(=O)CNC(=O)c2cnc3ccnn3c2C)c(F)c1	i
O=[N+]([O-])c1cccc(C=Nc2ccccc2Cl)c1O	i
N#C/C(=C\Nc1ccc(F)cc1)c1nc(-c2cc3cc(Br)ccc3oc2=O)cs1	i
CNC(=O)c1ccc(CN2CCCC(Nc3ccc(F)cc3)C2)o1 (stereo not drawn)	36.0%*
COc1cc(Cl)c(C)cc1NC(=O)c1ccc(Cl)cc1	i
O=C(c1cc2cc3ccc(Cl)cc3nc2o1)N1CCCC1	i
Cc1ccccc1CN1CCC(CN(CC2CCCO2)C(=O)c2ccc(N(C)C)cc2)CC1 (stereo not drawn)	i
CN(Cc1cccnc1)C(Cc1ccccc1)C1CCN(C(=O)C23CC4CC(CC(C4)C2)C3)CC1 (stereo not drawn)	32.0%*
CCCCc1cc(C[C@H]2CNCC[C@H]2CC(=O)N2CCN(C(C)=O)CC2)no1	43.0%*
O=c1cc(-c2ccc(O)cc2)oc2ccccc12	i
COc1cc(/C=C2\C(=O)N(c3ccc(Cl)c(C(=O)O)c3)N=C2C)c([N+](=O)[O-])cc1OC	64.0%*
SMILES	ST2 IL33 inh
Cc1ccc(C2=N/C(=C\c3cccnc3)C(=O)O2)cc1[N+](=O)[O-]	i
CCOC(=O)c1c(C)n(C)c2c1cc(OC)c1ccccc12	i
O=C(CSc1nnc(Cc2cc(=O)[nH]c(=O)[nH]2)n1-c1ccccc1)N1CCc2ccccc21	i
O=C(O)C1C2C=CC(O2)C1C(=O)Nc1ccc2c(c1)OCO2 (stereo not drawn)	31.0%*
CS(=O)(=O)Nc1cc(-c2noc([C@@H]3CCCN3C3CCC3)n2)ccn1	i
COc1ccc(-c2oc3ncn(CCO)c(=N)c3c2-c2ccc(OC)cc2)cc1	i
CC(=O)N(CN1C(=O)c2ccccc2C1=O)c1cc(C)ccc1C	i
Cc1cc(Cl)ccc1OC(C)C(=O)Nc1c(Cl)cccc1Cl (stereo not drawn)	i
CN(CCCc1cnn(C)c1)c1nc(-c2cccnc2)nc2c1cnn2C	30.0%*
CCn1c(C2CCN(C(=O)CN(C)Cc3ccccn3)CC2)nn(C)c1=O	i
COc1ccc2cc3cc(C(=O)N4CCCC(C)C4)oc3nc2c1 (stereo not drawn)	i
CCN(C)c1ccc(/C=C2/C(=O)NN(c3ccc(Cl)c(Cl)c3)C2=O)cc1	i
COc1ccc(-c2c3c(=O)n(C)c(=O)n(C)c3cn2Cc2ccccc2)cc1	i
O=C(Nc1cccnc1Cl)c1nn2c(c1Cl)NC(c1ccco1)CC2C(F)(F)F (stereo not drawn)	i
O=C1OC(c2cccc(F)c2)=N/C1=C/c1ccc(-c2ccccc2[N+](=O)[O-])o1	i
Cc1cc(-n2cccn2)ccc1CN1CCN(c2cc(=O)[nH]c(N)n2)CC1	40.0%*
Cc1nc(-c2ccc(C(N)=O)cc2)cs1	i
O=C(NC1CCCC1)c1cc(C2CC2)on1	i
O=S(=O)(Cc1noc([C@@H]2C[C@@H](O)CN2Cc2ccc(-c3ccccn3)cc2)n1)c1ccc(F)cc1	i
Cc1ccccc1N1CCN(C2CCCN(Cc3ccc(C#CCCO)cc3)C2)CC1 (stereo not drawn)	i
c1ccc(N=c2scc(-c3ccccc3)n2Cc2ccco2)cc1	62.0%*
CC1CCN(c2nc(-c3ccccc3)nc3ccccc23)CC1	i
COc1cccc2cc(-c3nc(-c4ccc(Cl)cc4)cs3)c(=O)oc12	i
CN1CCN(CCOc2ccc(C(=O)c3ccccc3)cc2)CC1	i
O=C(O)[C@@H]1CCCN1C(=O)CC12CC3CC(CC(C3)C1)C2	i
SMILES	ST2 IL33 inh
Cc1ccccc1Cn1nc(C)c(NC(=O)c2cc(C3CC3)on2)c1C	i
CCOc1ccc(NC(=O)CC2CCCCC2)cc1	i
c1ccc(-c2nnc(-c3cccnc3)o2)cc1	i
CC1CCc2oc3cc([N+](=O)[O-])cc([N+](=O)[O-])c3c2C1 (stereo not drawn)	59.0%*
CCCCCN=Cc1sc2ccc(OCC)cc2c1O	33.0%*
CCCCc1cc(C[C@H]2CNCC[C@H]2CC(=O)N2CCc3cc(OC)c(OC)cc3C2)no1	i
O=C1Nc2cc(C(=O)N3CCN(c4ccccc4)CC3)ccc2SC1N1CCOCC1 (stereo not drawn)	i
CN1C[C@@H](NC(=O)Nc2cccc(F)c2)C[C@H]1c1nc(-c2cccnc2)no1	i
COc1ccc(S(=O)(=O)N2CCN(c3nc(C)cc(N(C)C)n3)CC2)cc1C	i
COc1ccc(CCNc2oc(COc3ccccc3C)nc2C#N)cc1	38.0%*
Cc1cc(N2CCOCC2)nc(N2CCN(S(=O)(=O)c3ccc(F)cc3)CC2)n1	i
O=C(CCC1CCN(CC2CCOC2)CC1)N1CCC(Cc2ccccc2)CC1 (stereo not drawn)	i
CC(=O)Nc1ccccc1NC(=O)CCC1CCCCC1	i
COc1cc(/C=C/c2ccc3cccc(O)c3n2)cc(Cl)c1OC	34.0%*
CN1C(=O)C2CCCCN2c2ccc(C(=O)N3CCc4ccccc43)cc21 (stereo not drawn)	i
Cc1ccc(C)c(N2CCN(C(=O)C3CCN(S(=O)(=O)c4cccs4)CC3)CC2)c1	i
CCOc1cc(/C=C(\C#N)c2nn(-c3ccccc3)c(N)c2C#N)cc(Br)c1OC	31.0%*
CC(C)CCNC(=O)c1ccc(CS(=O)(=O)c2c(Cl)cccc2Cl)o1	i
C=CCn1c(SCC(=O)c2ccc3cc[nH]c3c2)nnc1-c1cccnc1	i
O=C(c1cn(Cc2ccc(F)cc2Cl)nn1)N1CCC(C2CCCCC2)C1 (stereo not drawn)	i
CC(=O)N1CCC(C(=O)N[C@H]2CCN3C(=O)N(c4cccc(C(F)(F)F)c4)C(=O)[C@@H]3C2)CC1	i
NC(=O)C1CCN([C@H]2[C@@H]3OC[C@@H](O3)[C@@H](NC(=O)NC3CCCCC3)[C@@H]2O)CC1	i
O=S(=O)(Nc1ccc(Cl)cc1)c1ccc(Br)s1	i
COc1ccccc1N1CCN([C@H]2[C@@H]3OC[C@@H](O3)[C@@H](NCc3ccc(-c4ccccc4)cc3)[C@@H]2O)CC1	i
Cc1ccc(NC2=CC(=NS(=O)(=O)c3ccc(F)cc3)c3ccccc3C2=O)cc1	69.0%*
CCNC(=O)N1CC[C@H]2CC(=O)N(CCN3CCNC3=O)CC[C@H]2C1	i
O=C(O)c1cccc(-n2c(CN3CCc4ccccc4C3)n[nH]c2=O)c1	i
CCCCNC(=O)c1ccc2c(c1)N(Cc1cc(C)ccc1C)C(=O)CS2	i
COc1ccc(C2=C/C(=C3/c4ccccc4-c4ncccc43)C(=O)O2)c(OC)c1	31.0%*
O=C(CSc1nc2c(c(=O)n1-c1ccc(F)cc1)SCC2)NCc1ccc(F)cc1	i

Assay outcomes from PubChem BioAssay.
